Results on 39 compounds are retold here after PubChem BioAssay.

“And” between values parts separate entries of the source, which are not always exact repeats. Identical values can stand only once. Unmarked numbers belong to inactive results. The source made the active and inactive calls.

This assay in a line: viability profiling in MM1S myeloma cells – cell-based, resazurin fluorescence, basal, 24 h, PK04 Diversity Set, profiling panel (AID 1174). Note: test concentration not given here. The following applies: higher = more signal, called active from +8 up or from −8 down. A general note: Resazurin is reduced to fluorescent resorufin, in cell work by metabolically active cells.
On to `CO[C@H]1COC(=O)CC=C[C@@H](C)COC(=O)[C@H](CCSC)NC(=O)CC=C[C@@H]1C`, for which the z-score was -0.473 and 1.67. On to `C=CCN(CCCCC)C(=O)C1N(C(C)(C)CO)C(=O)C2C(C(=O)O)C3C=CC21O3` (centres undefined), for which the z-score is -1.09 and -0.64. Then `C=CCN1C(=O)[C@]2(O[C@H](CCn3cc(CCO)nn3)[C@@H]([Si](C)(C)c3ccc(OC)cc3)[C@@H]2C)c2cc(N3C(=O)c4cccc5cccc3c45)ccc21`, with -9.01 (active) and -9.12 (active); and `CCC[C@@H]1C[C@@]1(CCC)[C@@H](NC(=O)c1ccc(-c2ccccc2)cc1)c1cccc(Cl)c1`, with -0.0393 and -0.312; and `C[C@@H]1CC[C@H]2C(=O)O[C@H](CN=[N+]=[N-])CN2[C@H]1c1ccc(Br)cc1`, with -0.586 and 0.637.

Regarding `C[C@@H]1CN2[C@@H](CC[C@@H](C)[C@@H]2c2ccc(Br)cc2)C(=O)O1`, the z-score was 0.475 and -0.181. Take `COc1ccc(O[C@H]2C=C[C@@H](c3ccccc3)O[C@@H]2COC(=O)CCC(C)=NO[C@H](C)c2cn([C@H](CO)Cc3ccccc3)nn2)cc1`: the z-score is 0.149 and -0.116.

`CON(C)C(=O)c1nnc2c3ccccc3n(S(=O)(=O)c3ccc(C)cc3)c2n1`: the z-score was -0.125 and -0.498. The result for `COc1ccc(COC(=O)NN=C2C[C@@H](O)[C@@H](O)[C@@H]3[C@@H]4C(=O)N(C(C)(C)C)C(=O)[C@@H]4CC[C@H]23)cc1` reads -0.18; that for `COC(=O)C1=C(C)N(Cc2ccccc2)[C@]23O[C@](C(=O)OC)(C(=O)N2[C@@H]1c1ccccc1)[C@@H](C(=O)OC)[C@H]3C(=O)OC`, 0.409 and -0.59; that for `C[C@@H]1CC[C@H]2C(=O)NC[C@@H](O)CN2[C@H]1c1ccc(Br)cc1`, -0.503 and 0.138. The result for `C#CCCCON=C1C[C@@H](O)[C@@H](O)[C@@H]2[C@@H]3C(=O)N(C4CCCCC4)C(=O)[C@@H]3CC[C@H]12` reads -2.78; that for `C[C@@H]1CC[C@@H](C(=O)O)N[C@H]1c1ccc(-c2ccco2)cc1`, 0.603. Then `C=CCN(C(=O)C1N(C(C)(C)CO)C(=O)C2C(C(=O)O)C3C=CC21O3)C(C)(C)C` (centres undefined), with -0.638 and 0.113; and `C=CCN(C(=O)C(c1cccs1)N(C(=O)/C=C\C(=O)O)c1ccc(CCO)cc1)C(C)(C)C` (centres undefined), with 0.448 and 0.224; and `Cc1ccc(S(=O)(=O)N[C@H]2COC(=O)[C@@H](Cc3ccccc3)NC(=O)[C@@H](C)COC(=O)CC=C[C@@H]2C)cc1`, with 0.0731 and -0.209.

In the case of `CC(C)[Si]1(C(C)C)OCc2cc(CCCc3cc4c(c(CCc5ccccc5)n3)[Si](C(C)C)(C(C)C)OC4)nc(CCc3ccccc3)c21`, the z-score was -0.78 and -0.186. The result for `O=c1n(-c2ccccc2)c(=O)n2n1CC[C@@H]1C(=NOC[C@@H](O)COCc3ccco3)[C@H]3O[C@H]3[C@@H](O)[C@@H]12` reads 0.467 and -0.453. Regarding `O=C1C[C@]2(c3ccc([N+](=O)[O-])cc3)C(=O)N(Cc3ccccc3)c3cc(CO)ccc3[C@H]2N1C1CCCCC1`, the z-score is 0.0351 and -0.743. Consider `CCOC(=O)[C@H](CC(C)C)NC(=O)CCC1CC(OC(=O)NCc2cccc3ccccc23)CC2(CCCC(COC(=O)NCc3ccccc3)O2)O1` (some centres undefined), for which the z-score is 1.06. Then `CCOC(=O)c1ccc(NC(=O)O[C@H]2[C@H](OC(=O)Nc3ccccc3)[C@H](OC(=O)Nc3ccccc3)[C@@H](OC)O[C@@H]2CO)cc1`, with -1.75 and -3.01; and `CC[C@@H]1C(Sc2ccccc2)C(C(=O)O)[C@H](c2ccc(C)cc2)N1S(=O)(=O)c1ccc(C)cc1` (some centres undefined), with -0.567 and 0.0522; and `CCCC[C@@H]1CN2[C@@H](CC[C@@H](C)[C@@H]2c2ccc(Br)cc2)C(=O)O1`, with 0.0509 and 0.231. For the compound `C=CCN(CCCCC)C(=O)C(c1cccs1)N(C(=O)/C=C\C(=O)O)c1ccc(CCO)cc1` (centres undefined), the z-score was -0.585 and -0.372.

For `C=C(C)C(=O)OC[C@@H]1CN2[C@@H](CC[C@@H](C)[C@@H]2c2ccc(Br)cc2)C(=O)O1`, the z-score was 0.155.

As to `COC(=O)C1=C2N(Cc3ccccc3)C(C)=C(C(=O)OC)[C@@H](c3ccccc3)N2C(=O)[C@](O)(C(=O)OC)C1`, the z-score is 0.7 and 0.349. The result for `C=C[C@@H](C)[C@@H](O)c1ccc(OCCO)cc1` reads -0.435 and 0.286; that for `C=CCN(Cc1ccccc1)C(=O)C1N(C(C)(C)CO)C(=O)C2C(C(=O)O)C3C=CC21O3` (centres undefined), -0.796 and 0.0609.

Take `C=CCN(C(=O)C1N(C(C)(C)CO)C(=O)C2C(C(=O)O)C3C=CC21O3)c1ccc(OC)cc1` (centres undefined): the z-score is 1.01 and 0.128. With `COC(=O)c1c2oc(c1C(=O)OC)C(=O)N[C@@H](Cc1ccccc1)Cn1cc(nn1)C1(CCCCC1)NC(=O)N[C@H](CO)CC2`, the z-score was 0.74 and 2.29. `C=C[C@H](C)[C@H](O)c1ccc(O)c2ccccc12`: the z-score was -0.709 and -0.107. Take `CCOC(=O)C[C@H]1[C@H](OC(=O)c2ccccc2-c2ccccc2)[C@@H](NC(=O)Cc2ccc(OC)cc2)c2cc(OCCCO)ccc2N1C(=O)c1ccc2ccccc2n1`: the z-score is 1.19 and 0.644. As for `CC(C)OC(=O)C=C1C[C@@H](c2ccccc2)O[C@@H](c2ccccc2)O1`, the z-score was 0.468 and -3.15.

Turning to `COC(=O)C1=C(C)N(Cc2ccccc2)C2=C(C(=O)c3ccccc3)[C@H](c3ccccc3)[C@@](O)(C(=O)OC)C(=O)N2[C@@H]1c1ccccc1`, the z-score is -1.34 and -0.716. As to `COC(=O)[C@@]1(Cc2ccc(F)cc2)[C@H]2c3cc(C(=O)N4CCCC4)n(Cc4c(CO)[nH]cc(C)c4=O)c3C[C@H]2CN1C(=O)c1ccccc1`, the z-score was -1.14 and -0.131. Regarding `C[N+](C)(C)CCCCCCNC(=O)[C@H]1C[C@H]2C(=O)N[C@@H](CCCC[N+](C)(C)C)C(=O)N2[C@H]1c1ccc(O)cc1`, the z-score is -0.0993 and -1.52. The result for `CC(CO)N1C(=O)[C@@H]2C3C(=O)OCCC=C[C@H]3OC23C=CCN(CCN2CCOCC2)C(=O)[C@@H]13` (some centres undefined) reads -1.45 and -0.517; that for `CCCC[C@@H]1CN2[C@H](c3ccc(Br)cc3)[C@@H](C)CC[C@H]2C(=O)O1`, 0.0474 and 0.358. Consider `CO[C@H]1COC(=O)CC=C[C@H](C)[C@H](OC)COC(=O)[C@@H](C)COC(=O)CC=C[C@@H]1C`, for which the z-score was 0.429 and 0.802.
